Reference: PubChem BioAssay (NCI)
The panel holds about 83,000 compounds, 20% with a hit somewhere; the sample as a whole holds those more often.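 The test compound was applied at a single concentration to cells in 96-well plates for 48 hours, and percent growth was recorded.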 Unmarked numbers belong to inactive results. Activity calls are given as the source filed them. The calls were made as follows: active = growth percent below 10; inactive = the rest.

Legend:
Assay in all cases: NCI-60 one-dose screen, 48 h (100 = growth as untreated, 0 = no growth, -100 = all killed)
Settings in all cases: 10 µM unless noted
NCI-H23 lung = test system: NCI-H23 lung
NCI-H226 lung = test system: NCI-H226 lung
NCI-H322M lung = test system: NCI-H322M lung
HOP-62 NSCLC = test system: HOP-62 NSCLC
NCI-H460 lung = test system: NCI-H460 lung
HOP-92 NSCLC = test system: HOP-92 NSCLC
NCI-H522 lung = test system: NCI-H522 lung
A549/ATCC NSCLC = test system: A549/ATCC NSCLC
786-0 renal = test system: 786-0 renal
COLO 205 colon = test system: COLO 205 colon
DU-145 prostate = test system: DU-145 prostate
K-562 leukemia = test system: K-562 leukemia
MALME-3M melanoma = test system: MALME-3M melanoma
MDA-MB-231 breast = test system: MDA-MB-231 breast
RXF 393 renal = test system: RXF 393 renal
SF-268 CNS = test system: SF-268 CNS
SF-295 CNS = test system: SF-295 CNS
SF-539 CNS = test system: SF-539 CNS
UACC-257 melanoma = test system: UACC-257 melanoma
M14 melanoma = test system: M14 melanoma

Row | Structure (SMILES) | growth (NCI-H23 lung) [%] | growth (NCI-H226 lung) [%] | growth (NCI-H322M lung) | growth (HOP-62 NSCLC) | growth (NCI-H460 lung) | growth (HOP-92 NSCLC) | growth (NCI-H522 lung) | growth (A549/ATCC NSCLC) [%] | growth (786-0 renal) | growth (COLO 205 colon) | growth (DU-145 prostate) [%] | growth (K-562 leukemia) | growth (MALME-3M melanoma) | growth (MDA-MB-231 breast) | growth (RXF 393 renal) | growth (SF-268 CNS) | growth (SF-295 CNS) | growth (SF-539 CNS) | growth (UACC-257 melanoma) | growth (M14 melanoma)
1 | C=C(C)[C@@H]1CC[C@]2(N=C=O)CC[C@]3(C)[C@H](CC[C@@H]4[C@@]5(C)Cc6c([nH]c7ccccc67)C(C)(C)[C@@H]5CC[C@]43C)[C@@H]12 | 98 | 90.5 | 88.4% | 89% | 39.5% | 66.2% | 53.4% | 73.5 | 66.7% | 65.6% | 63.2 | 3.74% (active) | 101% | 68.4% | 81.6% | 80.7% | 111% | 89.3% | 109% | 70.5%
2 | Cc1ccc2sc3c(NCCN)nc4ccccc4c3c(=O)c2c1 | 81.1 | 93.2 | 81.5% | 80.6% | -17.1% (active) | 50.7% | 85% | 73.3 | 87.7% | -21.7% (active) | 64.1 | 0.362% (active) | 102% | 41.7% | 89.8% | 74.5% | 105% | 70.8% | 108% | 86.7%
3 | CCCCn1c(-c2ccc(-c3nc(-c4ccc(Cl)cc4)no3)cc2)nc(-c2ccccc2)c1-c1ccccc1 | 68.2 | 84.2 | 90.4% | 92.4% | 95.6% | 75.4% | 75.2% | 36.3 | 82% | 98.8% | 93.4 | 58.9% | 92% | 79.9% | 101% | 95.5% | 79% | 85.5% | 97.8% | 94.4%
4 | CCCCCCCCCCCCCCCCCCOc1ccccc1CCCOP(=O)(O)OCC[N+](C)(C)C | 93.5 | 92.3 | 113% | 59.3% | 14.1% | 33.4% | 67.9% | 54.8 | 85.1% | 31.6% | 75 | 69.2% | 89.5% | 78.2% | 11.1% | 62.5% | 52.4% | 91.4% | 88% | 77.7%
5 | Cc1cc(=O)oc2cc(OC(=O)CN3CCN(C)CC3)ccc12 | 97.4 | 100 | 105% | 99.3% | 102% | 88.5% | 92.4% | 102 | 105% | 110% | 109 | 93.7% | 112% | 101% | 101% | 97.5% | 101% | 98.4% | 109% | 97.9%
6 | CNc1nc2c(s1)C(c1cccc(F)c1)CC(=O)N2 (stereo not given) | 100 | 90.3 | 99.1% | 93.3% | 106% | 93.4% | 87.4% | 106 | 97.4% | 110% | 106 | 95.6% | 110% | 104% | 93.9% | 94.1% | 104% | 92% | 107% | 106%
7 | COc1ccc2c(c1)c(-c1ccc(-c3cn(C)c4ccc(OC)cc34)o1)cn2C | 67.3 | 82.7 | 95.1% | 93.2% | 56.8% | 38% | -19.6% (active) | 66.4 | 83.2% | 16.3% | 107 | 2.25% (active) | 80.6% | 69.1% | 66.8% | 71.8% | 62.2% | 18% | 90% | 71.2%
8 | COc1ccc(-c2nc3sc(-c4ccccc4)cn3n2)cc1 | 72 | 76.3 | 85.8% | 50.5% | 34.9% | 67.6% | 29.6% | 50.8 | 88% | 36.7% | 83.5 | 23.8% | 67.6% | 47% | 75.3% | 71.8% | 61.8% | 75.2% | 71.8% | 28.4%
9 | COc1ccc(-c2ncnc3c2ncn3CC#CCCl)cc1 | 59.1 | 56.5 | 92% | 77.5% | 67.8% | 9.39% (active) | 49% | 60.1 | 36.4% | 80% | 87.6 | 58.3% | 20.2% | 70.1% | 29.7% | 62.9% | 95.3% | 92.3% | 59.5% | 70.1%
10 | Cc1c(C(=O)/C=C/Nc2c(Cl)cc(S(N)(=O)=O)cc2Cl)sc2nc3ccccc3n12 | 99.8 | 99.6 | 107% | 107% | 104% | 111% | 89.9% | 103 | 107% | 110% | 107 | 105% | 105% | 102% | 115% | 95.4% | 101% | 96.6% | 105% | 106%
11 | NCCCNc1nc2ccccc2c2c(=O)c3cc(F)cc(Cl)c3sc12 | 95.5 | 88.9 | 87.7% | 92.6% | -74% (active) | 70.4% | 92.9% | 79.1 | 86.3% | 106% | 64.1 | -17.7% (active) | 106% | 51.4% | 73.6% | 79.9% | 102% | 83% | 114% | 90.4%
12 | O=C(Nc1c2ccccc2nc2ccccc12)c1ccccc1CN1C(=O)c2ccccc2C1=O | 28.6 | 40.2 | 21% | 37.4% | 3.79% (active) | 38.5% | 23.7% | 18.8 | 38.9% | 9.84% (active) | 27.3 | 22.8% | 31.2% | 34.3% | 43.9% | 34.3% | 31.7% | 21.6% | 38.5% | 21%
13 | CCCCNc1nc(NN2C(=O)c3cccc4cccc(c34)C2=O)nc(-n2cnc3ccccc32)n1 | 88.7 | 54.9 | 92.7% | 97.4% | 102% | 60.3% | 89.5% | 89.4 | 97.7% | 107% | 98.6 | 34% | 105% | 87.8% | 74.8% | 89.9% | 88.9% | 75.9% | 99% | 103%
14 | Cc1ccc(C2CC(c3ccc(Nc4ccnc5cc(Cl)ccc45)cc3)=NN2C=O)cc1 (stereo not given) | 60.3 | 85.1 | 87.8% | 72.5% | 69.8% | 61.5% | 50.1% | 50.2 | 64% | 64.9% | 68.4 | 16.2% | 46.5% | 66.2% | 61.7% | 48.5% | 31.2% | 91% | 79.8% | 45.8%
15 | CN(C)c1ccc(/C=N\Nc2cc(=O)[nH]c3ccc(Cl)cc23)cc1 | 82.8 | 75 | 99.2% | 91.8% | 102% | 82.2% | 86.1% | 96.6 | 102% | 112% | 123 | 91.8% | 122% | 91.5% | 105% | 99.5% | 98% | 101% | 98.1% | 94.5%
16 | Fc1cc(-c2nnc3n2NC(=Nc2ccc(Cl)cc2)CS3)c(Cl)cc1Cl | 79.3 | 122 | 100% | 73.6% | 96.5% | -18.6% (active) | 76.3% | 87.5 | 81.9% | 95.6% | 97.8 | 51.5% | 105% | 104% | 89.8% | 91.7% | 81.5% | 98.6% | 92.5% | 92.4%
17 | COc1ccc(-c2nc(NN)c3c(C)nn(-c4ccc(F)cc4)c3n2)cc1 | 66.9 | 80 | 74.6% | 50.6% | 18.8% | 52.7% | 22.6% | 38.1 | 38.6% | 35.4% | 37.9 | 17.8% | 61.5% | 53.1% | 51% | 46.3% | 27.8% | 36.2% | 45.3% | 26.4%
18 | NCCNc1nc2ccccc2c2c(=O)c3cccc(F)c3sc12 | 70 | 78.5 | 64.7% | 58% | 13.8% | 59.9% | 59.2% | 41.1 | 76.7% | 26.6% | 37 | 17.2% | 88.4% | 44.7% | 83.3% | 61.6% | 91.7% | 59.2% | 101% | 83.3%
19 | CC([C@H]1CCC2C3CCC4C[C@@H](NC=O)CC[C@]4(C)C3CC[C@@]21C)N(C)C (stereo not given in full) | 30.2 | 43.2 | -4.46% (active) | -55.5% (active) | -59.3% (active) | 0.955% (active) | 56.5% | 15.9 | -88.4% (active) | -83.4% (active) | 34.1 | -39.8% (active) | -57.6% (active) | -13.9% (active) | -51.2% (active) | -70% (active) | -38.8% (active) | -78.4% (active) | -48.3% (active) | -48.8% (active)
20 | CN1C(=O)N(C)C2Nn3c(s/c(=C\c4ccccc4)c3=O)=NC21 (stereo not given) | 101 | 94.2 | 97% | 97.8% | 108% | 100% | 87.1% | 94.8 | 101% | 111% | 106 | 92.8% | 101% | 98.1% | 106% | 93.9% | 104% | 100% | 94.1% | 97.8%
21 | C[N+]1=C(/C=C/c2ccc(O)c3ncccc23)C(C)(C)c2ccccc21 | 80.1 | 15 | 97.4% | 30% | 32.8% | 87.1% | 51.9% | 17.9 | 66.7% | 35.7% | 85.2 | 16.5% | 115% | 64.6% | 32.5% | 81.8% | 72.9% | 25.9% | 85.3% | 67.5%
22 | CC(=O)N1N=C(c2ccc(Nc3nc(Nc4ccc(F)cc4)nc(Nc4ccc(Cl)cc4)n3)cc2)CC1c1ccc(Cl)cc1 (stereo not given) | 84.6 | 83.8 | 85.3% | 84.1% | 107% | 64.1% | 73.2% | 92.5 | 98.2% | 94.3% | 111 | 88.1% | 110% | 76.2% | 88.8% | 124% | 123% | 109% | 104% | 108%
23 | C/C=C(\C)C(=O)N[C@H]1[C@@H](OC(C)=O)C[C@]2(C)C3CC[C@@]4(C)C(CC[C@@H]4C(C)N(C)C)C3CCC2[C@H]1O (stereo not given in full) | 74.4 | 101 | 67.7% | 91.9% | 59% | 71% | 99.4% | 78.5 | 66.1% | 75.8% | 87.4 | 50.2% | 7.93% (active) | 78% | 83.2% | 42.7% | 78.2% | 37% | 3.29% (active) | -32.7% (active)
24 | Fc1cc(-c2nnc3sc(-c4ccc(Cl)cc4Cl)nn23)c(Cl)cc1Cl | 83 | 97.6 | 89.7% | 97.9% | 57.6% | 81.5% | 86.6% | 66.3 | 59.6% | 72.3% | 92.7 | 107% | 52.3% | 74.8% | 65.4% | 71.5% | 78.4% | 108% | 85.1% | 97.5%
25 | Cc1cccc(NCc2cn(-c3ccc(C(=O)O)cc3)nc2-c2ccc(C(=O)O)cc2)n1 | 110 | 99.8 | 105% | 104% | 104% | 105% | 95.8% | 104 | 102% | 111% | 103 | 96.8% | 96.5% | 95.2% | 115% | 96.2% | 102% | 98.5% | 109% | 110%
26 | Cc1[nH]c(C(=O)Nc2ccc(C(=O)N3CCNCC3)cc2OC(C)C)c(Cl)c1Cl | 90.7 | 97.2 | 86.1% | 88.7% | 2.04% (active) | 43.5% | 94% | 70.2 | 77.6% | -47% (active) | 68.1 | -28.6% (active) | 72.6% | 22.9% | 71.3% | 74.4% | 107% | 80.8% | 101% | 45.5%
